# Assay outcomes (PubChem)
# Compounds with a hit are over-represented: about 3.8% of the library has one in this group of screens.
# ATXN2 expr inh: Primary qHTS for Inhibitors of ATXN expression; 360,000 compounds, 0.72% hits; Potency, µM (series often up to 57 µM), inactives show top-dose activity change, negative = inhibition, most hits filed as inhibitors; HEK-293 ATXN2-luciferase reporter, luminescence, 24 h; further: on the % scale 0 is the no-effect control and ±100 the full control effect; nearly all actives have a fitted effect of over 55% in size
#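 qHTS (up to 57 uM final) was run with 24 h compound exposure of reporter cells at 37 °C. Each well was multiplexed: SteadyGlo luminescence measured ATXN2-luciferase expression after a fluorogenic Gly-Phe-AFC viability readout (25 uM final).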
# Nrf2 inh: Nrf2 qHTS screen for inhibitors. Potency, µM (series often up to 46 µM), inactives show top-dose activity change, negative = inhibition, actives largely listed as inhibitors. A549 ARE-Fluc reporter, luciferase luminescence, 18-24 h. AID 504444, 2011. 360,000 compounds, 2.1% hits; further: on the % scale 0 is the no-effect control and ±100 the full control effect; nearly all actives have a fitted effect of over 60% in size
#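 Concentration-response testing used A549 ARE_Fluc cells at 5000 cells/well. Following an 18-24 h compound incubation, viability was read by fluorescence (Ex 405/Em 525) and luciferase output by luminescence.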
# ATXN viability: Viability Counterscreen for Primary qHTS for Inhibitors of ATXN expression; S2 cells (HEK-293 line with an ATXN2-luciferase reporter) viability, CellTiter-Fluor protease fluorescence, 24 h; Potency, µM (titrated, usually from 56.7 µM), usual class: cytotoxic; 400,000 compounds, 0.49% hits; AID 651635, 2014; further: nearly all actives have a fitted effect of over 40% in size
# A549 tox-1: Nrf2 qHTS screen for inhibitors: counterscreen for cytotoxicity | A549 ARE-Fluc cells, CellTiter-Fluor viability, 18-24 h | Potency, µM (top dose mostly 46 µM), for inactives: at the top dose activity change, negative = cytotoxicity, actives largely listed as inhibitors | 390,000 compounds, 0.16% hits; further: on the % scale 0 is the no-effect control and ±100 the full control effect
#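 Cytotoxicity counterscreen: CellTiter-Fluor fluorescence was measured in A549 ARE_Fluc cells after 18-24 h of compound exposure in a concentration series. The subsequent BugLite luminescent read reports ARE-luciferase activity.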
# TGFb inhibitor: qHTS for Inhibitors of TGF-b. HepG2 CAGA-GFP TGF-b/SMAD3 reporter, GFP fluorescence, 18 h; TGF-beta stimulated, 500 pg/mL final. Potency, µM (series often up to 46.1 µM), without a hit: top-dose activity, negative = inhibition, hits mostly inhibitors. 410,000 compounds, 1.2% hits; further: on the % scale 0 is the no-effect control and ±100 the full control effect; nearly all actives have a fitted effect of over 65% in size
#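 TGF-beta reporter screen: HEPG2 CAGA-GFP, 1% FBS, 500 pg/mL TGF-beta final, 18 h; per-cell GFP summed per well; curves fitted and categorized by class.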
# HepG2 viability: qHTS for Inhibitors of TGF-b: Cytotox Counterscreen. HepG2 CAGA-GFP viability, ATP luminescence, 18 h. Potency, µM (top dose mostly 46.1 µM), inactives show top-dose activity change, negative = cytotoxicity, hits mostly cytotoxic. 410,000 compounds, 0.76% hits. AID 588856, 2011
#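 CellTiter-Glo luminescence gave cytotoxicity after 18 hours at 37 degrees C. The cells were HepG2 CAGA-GFP in 1% FBS DMEM, stimulated with 500 pg/mL TGF-beta after compound addition. %Activity was normalised to no-cell wells (complete cell-killing) and DMSO (no toxicity), and curves were fitted and classified.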
# FLuc enzyme inh: Nrf2 qHTS screen for inhibitors: Purified Fluc Biochemical Counterscreen for Hit Validation; shares compounds with Nrf2 inh; purified firefly luciferase, luminescence inhibition; Potency, µM (top dose mostly 57.5 µM), for inactives: at the top dose activity change, negative = inhibition, hits mostly inhibitors; 1,400 compounds, 4% hits; AID 720522, 2013; further: on the % scale 0 is the no-effect control and ±100 the full control effect; nearly all actives have a fitted effect of over 65% in size
# Target sequence (P08659 whole entry, looked up): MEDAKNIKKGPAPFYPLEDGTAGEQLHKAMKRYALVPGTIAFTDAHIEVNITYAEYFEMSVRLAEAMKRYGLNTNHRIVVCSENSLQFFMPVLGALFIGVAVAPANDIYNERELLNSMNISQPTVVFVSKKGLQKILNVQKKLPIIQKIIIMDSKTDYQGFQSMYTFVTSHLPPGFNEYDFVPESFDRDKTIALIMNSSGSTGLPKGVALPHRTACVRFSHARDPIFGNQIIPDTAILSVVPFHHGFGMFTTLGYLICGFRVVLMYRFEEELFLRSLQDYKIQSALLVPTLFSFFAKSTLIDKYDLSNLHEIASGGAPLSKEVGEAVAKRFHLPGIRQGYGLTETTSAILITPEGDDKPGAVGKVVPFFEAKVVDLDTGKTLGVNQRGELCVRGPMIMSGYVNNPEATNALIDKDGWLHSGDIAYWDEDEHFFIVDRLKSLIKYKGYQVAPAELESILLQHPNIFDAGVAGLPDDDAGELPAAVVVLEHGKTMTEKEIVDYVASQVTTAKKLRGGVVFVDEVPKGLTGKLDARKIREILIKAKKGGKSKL
# A549 tox-2: Nrf2 qHTS screen for inhibitors: A549 ARE-Fluc Cytotoxicity Counterscreen for Hit Validation | shares compounds with Nrf2 inh | A549 ARE-Fluc cells, cytotoxicity counterscreen | Potency, µM (doses to about 46.1 µM), without a hit: at the top dose activity change, negative = cytotoxicity, usual class: inhibitors | 1,400 compounds, 2% hits;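 further: cells exposed to compounds for 18 to 24 hours; on the % scale 0 is the no-effect control and ±100 the full control effect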
# ARE-Fluc inh: Nrf2 qHTS screen for inhibitors: Nrf2 A549 ARE-Fluc Confirmation Assay for Hit Validation. 1,400 compounds, 74% hits. shares compounds with Nrf2 inh. A549 ARE-firefly luciferase reporter, luminescence. Potency, µM (top dose mostly 46.1 µM), inactives show at the top dose activity change, negative = inhibition, actives largely listed as inhibitors. AID 720524, 2013; further: on the % scale 0 is the no-effect control and ±100 the full control effect; nearly all actives have a fitted effect of over 65% in size
# * hit, by the source's call; i = inactive; ? = inconclusive; / = not tested or not shown; ! = a repeat was not active; [ ] = another dose, or the depositor's remark. The call rests on the fitted dose curve; in most records, active means well fitted curve in the direction sought with a large enough effect; inconclusive means small, poorly fitted or top-dose-only effect, or another doubt; inactive means no such curve, though single readings can be large; an effect the other way counts as inactive or inconclusive. Potency means the concentration at half of the fitted maximal effect.
SMILES,ATXN2 expr inh,Nrf2 inh,ATXN viability,A549 tox-1,TGFb inhibitor,HepG2 viability,FLuc enzyme inh,A549 tox-2,ARE-Fluc inh
Cn1cccc/c1=N\c1cccc[n+]1C,/,2.9µM*,i,-22%,-31%,-8%,-1%,-13%,5.8µM*
Cc1ccc(/C=C2/SC(=S)N(CCCC(=O)Nc3ccc(O)cc3)C2=O)cc1,2.5µM*,9.2µM*,?,?,?,-52%,?,?,13µM*
S=C(Nc1ccc(Cl)cc1)c1nc2ccccc2s1,26%,/,i,-5%,-3%,-20%,/,/,/
CCN(CC)c1ccc(/C=C/c2ccnc3ccccc23)cc1,/,/,/,/,105%,-45%,?,-12%,15µM*
Cc1cc(C)c(C)c(S(=O)(=O)N2CCN(c3ncnc4ccccc34)CC2)c1C,/,9.2µM*,i,-20%,?,-37%,0%,-22%,9.2µM*
Cc1nc2ccc(NS(=O)(=O)c3ccc4c(c3)OCCO4)cc2s1,-21%,2.9µM*,?,-25%,?,-34%,-2%,-1%,6.5µM*
Cc1ccc(NC(=O)CN2CCc3cc4c(cc3C2C)OCCCO4)cc1 (stereo not given),-10%,-20%,i,4%,-26%,-24%,/,/,/
Cc1ccc(-n2c(-c3ccccc3)c[n+]3c2CCC3)cc1,-2%[11.3 µM],5.8µM*,?,?,-24%,-14%,0%,-6%,6.5µM*
Cc1c(C(=O)NCc2ccccc2Cl)sc2nc3n(c(=O)c12)CCCCC3,9%,4.6µM*,i,-13%,1%,-10%,-26%,-1%,-11%
CNc1ccc(Br)cc(C(=O)/C=C/c2ccc(OC)cc2OC)c1=O,3%,11%,i,-10%,?,-3%,/,/,/
NC(=O)CN1CCN(CCN2C(=O)c3cccc4cccc(c34)C2=O)CC1,0%,-11%,i,1%,-2%,1%,/,/,/
C[N+]1(C)C[C@@H](O)C[C@@H]1C(=O)[O-],/,/,i,/,/,/,/,/,/
Cc1ccc(C(=O)NNC(=O)CCCN2C(=O)/C(=C/c3ccccc3Cl)SC2=S)cc1,?,9.2µM*,i,?,1%,-2%,?,-4%,?
O=C(NC1CCCCCCC1)c1cc(COc2ccc3ncccc3c2)on1,-33%,3.3µM*,i,?,?,-12%,-16%,2%,2.9µM*
Cc1nn(-c2ccccn2)c2nc(-c3cccs3)cc(C(=O)NCc3ccco3)c12,8%,?,i,-12%,?,-21%,/,/,/
COc1cccc(-c2c(-c3cc(OC)cc(OC)c3)n(C)c3ccc(-c4cccc5[nH]ccc45)cc23)c1,-20%,16%,i,18%,-10%,-2%,/,/,/
Cc1ccc2cc(C#N)c(NCCNC(=S)NCCCN(C)C)nc2c1C,/,11%,?,5%,-23%,-11%,/,/,/
Cc1cccc(N(O)C(=O)Nc2cccc(Cl)c2)c1,17%,?,i,-2%,?,11%,/,/,/
CCCCCN1C(C(=O)c2ccccc2)=C(NC(C)=O)c2ccccc2S1(=O)=O,-10%,?,i,?,?,-11%,/,/,/
CCCCCCn1c(NCC)nc2c1c(=O)n(C)c(=O)n2C,-16%,3.7µM*,i,-17%,-23%,-3%,1%,-7%,5.8µM*
Cc1nc(-c2ccc(F)cc2)c(CC(=O)N(C)CC(=O)Nc2ccccc2Cl)s1,-4%,1%,i,2%,-22%,-11%,/,/,/
CC(C)Oc1ccccc1NC(=O)CSc1nc2ccccc2c(=O)n1C,/,?,i,0%,?,-6%,/,/,/
Cc1cc(OCC(=O)Nc2ccncc2)cc(C)c1Br,-21%,9.2µM*,i,-8%,-2%,-1%,-10%,11%,8.2µM*
CC(C)CCNC(=O)CN1C(=O)CCn2nc(-c3cn(C)c4ccccc34)cc21,-5%,/,i,14%,-19%,-5%,/,/,/
CCc1ccccc1N1CC(c2nnc(NC(=O)c3ccco3)s2)CC1=O (stereo not given),-10%,5%,/,0%,-17%,-3%,/,/,/
SMILES,ATXN2 expr inh,Nrf2 inh,ATXN viability,A549 tox-1,TGFb inhibitor,HepG2 viability,FLuc enzyme inh,A549 tox-2,ARE-Fluc inh
Cc1ccc(NC(=O)CN2C(=O)c3ccccc3S2(=O)=O)c(C)c1,-17%,-5%,i,0%,4%,15%,/,/,/
COc1ccc(Br)cc1CN(C)C(=O)Cc1ccc(OC)c(S(=O)(=O)N2CCOCC2)c1,/,8.2µM*,i,11%,13%,1%,4%,-2%,0%
CC12CCC(=O)C=C1CCC1C2C(O)CC2(C)C1CCC2(O)C(=O)COC(=O)COCC(=O)O (stereo not given),7%,0.29µM*,i,-6%,9%,1%,2%,-12%,0.073µM*
COc1ccc(-n2cc(-c3ccc(C)cc3)[n+]3c2SCC3)cc1,?,9.2µM*,i,?,-18%,-30%,2%,-7%,5.2µM*
CCC(=O)NC(c1cccs1)c1cc(Cl)c2cccnc2c1O (stereo not given),/,?,i,-10%,?,17%,/,/,/
CCOC(=O)c1sc(NC(=O)c2cccc(S(=O)(=O)N3CCc4ccccc43)c2)c(C#N)c1C,?,5.8µM*,i,?,?,-27%,-18%,?,2.9µM*
CC(=O)Nc1ccc(NC(=O)c2c(-c3ccccc3)noc2C)cn1,-2%,7.3µM*,i,-1%,5%,-4%,3%,-8%,9.2µM*
COc1ccc(OCC(=O)OCC(=O)NC2CCCCC2C)cc1 (stereo not given),/,0%,/,2%,11%,1%,/,/,/
Cc1ccc(-n2c(-c3ccc(Cl)cc3)c[n+]3c2CCC3)cc1,-25%,3.7µM*,?,-15%,-21%,-37%,3%,-2%,-36%
COc1ccc(CNc2ccncc2)c(OC)c1OC,17%[2.22 µM],-28%,i,-8%,2%,-3%,/,/,/
